Shown are actives, neighbours in structure and some others; about 1.6% of the full set was active somewhere.
KCNQ2 block = rat KCNQ2 potassium channel inhibitors, primary screen, cell-based, CHO-K1, FluxOR thallium flux, B-score. Potassium voltage-gated channel subfamily KQT member 2 (Rattus norvegicus), O88943. 20 min; active compounds read low. B-score at 10 µM. hit rate 1.1% among 310,000;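 active means fluorescence ratio B-score at most minus 3 library SDs, with starting brightness B-score within 2 library SDs, cut at about -5.5 in these data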
KCNQ2 enhance = potentiators of rat KCNQ2 potassium channel; CHO-K1 KCNQ2, FluxOR thallium flux fluorescence; active compounds read high; B-score at 10 µM; hit rate 0.54% among 310,000;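 active means fluorescence ratio B-score at least 3 SD of library B-scores, with initial fluorescence B-score within 3 of them, cut at about 5.3 in these data; same plate scores as AID 2156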;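 further: B-score of peak minus minimum over baseline fluorescence ratio after K+ and Tl+ stimulus; positive B-score means potentiation of KCNQ2 with more thallium influx and brighter signal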
Kir21 confirm = mouse Kir2.1 channel blockers, retest, confirmation, cell-based, FluxOR thallium flux, duplicate | shares compounds with KCNQ2 enhance | Kir2.1-expressing cells, FluxOR thallium flux fluorescence; active compounds read low | Tl flux remaining, % of negative control (active compounds read low), % at 10 µM | hit rate 41% among 2,300 | AID 2032, 2009;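 active means Primary-screen hit whose thallium flux fell at least 3 control SD below untreated wells in both duplicates, with normal baseline fluorescence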
HEK293 Tl flux = counter-screen for Kir2.1 inhibitors: effect in parental HEK293 cells; shares compounds with KCNQ2 enhance; FluxOR thallium flux fluorescence; 0% = unstimulated blank wells; FluxOR signal as % of negative control (100 = no effect), % at 10 µM; hit rate 19% among 2,300;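 active means dye signal at least 3 control SD above or below untreated wells in both duplicates, raw fluorescence within 3, either direction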;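 further: percent is based on the flux ratio of peak minus minimum fluorescence over baseline F0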
CHO-K1 ctr = nonspecific thallium flux increase in parental CHO-K1, confirmation, counter-screen for KCNQ2 potentiator project, cell-based, FluxOR thallium flux, duplicate. shares compounds with KCNQ2 enhance. parental CHO-K1 cells, FluxOR thallium flux fluorescence; zero = vehicle mean+3SD, 100% = vehicle-minus-blank window. activity increase over 3SD of controls, % at 10 µM. hit rate 43% among 1,200. AID 2282, 2010;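 active means signal rise of at least 3 SD above the untreated control mean, in both duplicate wells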;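 further: counter screen of KCNQ2 potentiator hits so any rise reflects channel-independent effects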
KCNQ1 sel pot = human KCNQ1 channel potentiation off-target, confirmation, selectivity assay for KCNQ2 potentiator project, cell-based, CHO, FluxOR thallium flux. shares compounds with KCNQ2 enhance. CHO KCNQ1 stable, FluxOR thallium flux fluorescence; beyond 3SD, as % of vehicle-control signal. activation over 3SD threshold, % at 10 µM. hit rate 28% among 1,200;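 active means fluorescence ratio rise of at least 3 SD of vehicle wells above their mean, in both replicate wells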
Target sequence (P51787 whole entry, looked up): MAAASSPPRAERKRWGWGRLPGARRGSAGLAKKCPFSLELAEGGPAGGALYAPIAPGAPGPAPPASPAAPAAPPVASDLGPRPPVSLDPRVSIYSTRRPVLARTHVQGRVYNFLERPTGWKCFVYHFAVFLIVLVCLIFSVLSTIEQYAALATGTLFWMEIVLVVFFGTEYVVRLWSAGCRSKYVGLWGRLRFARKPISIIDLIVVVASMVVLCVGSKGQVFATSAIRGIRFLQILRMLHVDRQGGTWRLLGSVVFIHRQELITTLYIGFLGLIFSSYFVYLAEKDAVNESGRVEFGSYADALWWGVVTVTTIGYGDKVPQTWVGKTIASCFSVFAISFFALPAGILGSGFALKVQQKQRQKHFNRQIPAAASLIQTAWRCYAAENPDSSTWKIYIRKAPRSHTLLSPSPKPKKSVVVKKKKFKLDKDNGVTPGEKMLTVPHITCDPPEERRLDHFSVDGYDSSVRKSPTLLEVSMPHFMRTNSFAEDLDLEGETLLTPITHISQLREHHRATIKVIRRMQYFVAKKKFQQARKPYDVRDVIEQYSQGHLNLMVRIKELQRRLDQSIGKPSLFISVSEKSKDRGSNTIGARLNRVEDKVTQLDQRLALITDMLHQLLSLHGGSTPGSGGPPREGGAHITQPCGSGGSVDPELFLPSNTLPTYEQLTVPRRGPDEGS
KCNQ2 pot conf = rat KCNQ2 channel potentiators, confirmation, cell-based, CHO, FluxOR thallium flux, duplicate. AID 2287, 2010. CHO-KCNQ2 cells, FluxOR thallium flux fluorescence. shares compounds with KCNQ2 enhance. potentiation, less the hit threshold, % at 10 µM. hit rate 68% among 1,200;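 active means fluorescence ratio rising 3 SD or more over the vehicle control mean in both replicates, plus primary screen hit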;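 further: peak minus minimum thallium fluorescence divided by baseline after K/Tl stimulus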
Kir2-1 sel = mouse Kir2.1 channel activation off-target, confirmation, selectivity assay for KCNQ2 potentiator project, cell-based, HEK293, FluxOR thallium flux | shares compounds with KCNQ2 enhance | HEK293 Kir2.1, FluxOR thallium flux fluorescence | activity over 3SD threshold, % at 10 µM | hit rate 2% among 1,200 | AID 2345, 2010;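 active means fluorescence ratio rise of at least 3 SD above the vehicle-control mean, seen in both replicates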
KCNQ2 W236L pot = potentiators of retigabine-insensitive KCNQ2 W236L, mechanism study for KCNQ2 potentiator project, cell-based, rat KCNQ2 W236L, CHO, automated patch clamp; shares compounds with KCNQ2 enhance; automated patch clamp current; current increase over 3SD of negative controls (%), active compounds read high, % at 25 µM; hit rate 10% among 940; AID 2558, 2010;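 active means current increase at least 3 SD of the untreated controls above them in both duplicate recordings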
Of the large screens only hits and unclear results are named; the others gave an inactive call (follow-up assays come after a bar, where shown); ! = not active in a repeat.

Cc1ccc(NC(=S)NNc2ncc(C(F)(F)F)cc2Cl)cc1	none
Cc1ccc(C(C)C)c(OCCCCN2CCNCC2)c1	none | Kir21 confirm 44.0% | HEK293 Tl flux inactive
CCCc1nnc(NC(=O)CCC(=O)N2CCN(Cc3ccccc3)CC2)s1	none
COC(=O)CSC1=C(C#N)C(c2ccc(F)cc2)CC(=O)N1 (configuration not stated)	none
CN(C)CCCn1cnc2c(c1=N)C(c1ccccc1)c1ccc3ccccc3c1O2 (configuration not stated)	none (no result: KCNQ2 enhance) | Kir21 confirm inactive | HEK293 Tl flux inactive
CCOC(=O)C1=C(C)N=c2s/c(=C\c3ccc(C(=O)O)cc3)c(=O)n2C1c1ccc(F)cc1 (configuration not stated)	KCNQ2 enhance 6.98 | Kir21 confirm inactive | HEK293 Tl flux inactive | CHO-K1 ctr 11.2 | KCNQ1 sel pot inactive | KCNQ2 pot conf inactive | Kir2-1 sel inactive | KCNQ2 W236L pot inactive
CC(C)(C)c1cc(C(=O)N/N=C/c2cc3c(cc2Br)OCO3)n[nH]1	none
Cc1c(N=Cc2cccs2)c(=O)n(-c2ccccc2)n1C	none (no result: KCNQ2 enhance)
COc1ccc(NC(=O)CSCC(=O)Nc2ccccc2N2CCCCC2)cc1	KCNQ2 enhance 6.74 | CHO-K1 ctr 18.7 | KCNQ1 sel pot 59.6 | KCNQ2 pot conf inactive | Kir2-1 sel inactive
CCOC(=O)CSc1nc(CC)nc2ccccc12	none
Cc1cc(SCC(=O)Nc2ccc(O)cc2)n2nc(C)c(-c3ccccc3)c2n1	none (no result: KCNQ2 enhance)
CCCCOCCCNc1ncnc2c1[nH]c1ccccc12	none (no result: KCNQ2 enhance) | Kir21 confirm 44% | HEK293 Tl flux inactive
COc1ccc(S(=O)(=O)n2ccc(-c3ccc4c(c3)CCC(C)(C)O4)n2)cc1	KCNQ2 enhance 8.24 | Kir21 confirm inactive | HEK293 Tl flux inactive | CHO-K1 ctr 3.8 | KCNQ1 sel pot inactive | KCNQ2 pot conf inactive | Kir2-1 sel inactive
c1ccc(-c2nc3ccccc3[nH]2)cc1	none
Fc1ccc(N2CCN(Cc3c[nH]c4ccccc34)CC2)cc1	none | Kir21 confirm 19% | HEK293 Tl flux inactive
COc1ccc(Sc2ccccc2CN(C)C)cc1OC	none
Cc1ccc(-n2c(-c3ccc(Cl)cc3)c[n+]3c2CCC3)cc1	none
COc1ccc(Br)cc1CNC(=O)C1CCN(C(=O)N(C)C)CC1	none
CCC(C)NC(=O)CCc1c(C)nc2c(c(C)nn2-c2ccccc2)c1C (configuration not stated)	none
CCCn1cc(S(=O)(=O)c2ccc(Cl)cc2)c(=O)c2cc(OC)ccc21	none (no result: KCNQ2 enhance)
Cc1ccc(C(C)NC(=S)NC2CCCCC2)c(C)c1 (configuration not stated)	KCNQ2 enhance 7.3 | CHO-K1 ctr 70 | KCNQ1 sel pot inactive | KCNQ2 pot conf inactive | Kir2-1 sel inactive | KCNQ2 W236L pot 8.5%
S=C(NCCc1cccc(Cl)c1)NCc1ccccc1	KCNQ2 enhance 7.5 | CHO-K1 ctr 9.3 | KCNQ1 sel pot 41 | KCNQ2 pot conf 12 | Kir2-1 sel inactive | KCNQ2 W236L pot inactive
Cc1noc(C)c1S(=O)(=O)N1CCCC(C(=O)Nc2ccc(Cl)cn2)C1 (configuration not stated)	none (no result: KCNQ2 enhance)
COc1ccccc1OCc1nc(C#N)c(N2CCC(C(N)=O)CC2)o1	none (no result: KCNQ2 enhance)
Cc1ccc(-c2nc3c(Cl)cc(Cl)cc3c(=O)n2O)cc1	KCNQ2 enhance 17 | Kir21 confirm inactive | HEK293 Tl flux 542% | CHO-K1 ctr 4.1 | KCNQ1 sel pot 2.4 | KCNQ2 pot conf 102 | Kir2-1 sel 0.8 | KCNQ2 W236L pot inactive
O=C(Nc1cc(Cl)cc(Cl)c1)C1CC(=O)N(C2CCCC2)C1 (configuration not stated)	none
S=C(NCCc1ccc(Cl)cc1)NCc1ccccc1	none (no result: KCNQ2 enhance) | Kir21 confirm inactive | HEK293 Tl flux inactive
CC1CCN(c2cc(N3CCOCC3)c(F)cc2[N+](=O)[O-])CC1	none (no result: KCNQ2 enhance)
O=C(COc1ccc2c(c1)CCC2)N1CCN(c2ccccc2F)CC1	none (no result: KCNQ2 enhance)
Cc1ccccc1NC(=O)/C(=C/c1ccco1)c1ccccc1	none (no result: KCNQ2 enhance)
Oc1c(Cl)cc(Cl)cc1/C=N/c1nccs1	KCNQ2 enhance 9.1 | Kir21 confirm inactive | HEK293 Tl flux inactive | CHO-K1 ctr inactive | KCNQ1 sel pot 126 | KCNQ2 pot conf 34 | Kir2-1 sel inactive | KCNQ2 W236L pot 14%
CCN(CC)C(=S)NC(=O)c1ccc(Cl)cc1Cl	none
COc1ccc(CNCCC(c2ccc(F)cc2)c2ccc(OC)cc2)cc1 (configuration not stated)	none (no result: KCNQ2 enhance)
Cc1cc(NCCOCCO)n2ncc(-c3ccc(Cl)cc3)c2n1	KCNQ2 enhance 6.2 | Kir21 confirm inactive | HEK293 Tl flux inactive | CHO-K1 ctr 2.2 | KCNQ1 sel pot inactive | KCNQ2 pot conf 4.4 | Kir2-1 sel inactive | KCNQ2 W236L pot inactive
COc1ccc(C(=O)NC(Cc2c[nH]c3ccccc23)C(=O)O)cc1 (configuration not stated)	none (no result: KCNQ2 enhance)
Cc1ccc(CNCC(O)(c2ccccc2)c2ccccc2)cc1	none (no result: KCNQ2 enhance) | Kir21 confirm 42.5% | HEK293 Tl flux inactive
Cc1c(C)n(Cc2ccccc2)c2ccc(C(=O)OCCN(C)C)cc12	none (no result: KCNQ2 enhance) | Kir21 confirm 26% | HEK293 Tl flux inactive
Cn1nnnc1SCC(=O)N(C1CCCCC1)C1CCCCC1	none (no result: KCNQ2 enhance)
Cc1ccc2nc(-c3ccc(NC(=O)CNC4CC4)cc3)sc2c1	none (no result: KCNQ2 enhance)
COc1ccc(C2=NOC(Cn3c(Cc4ccc(Cl)cc4)nc4c3c(=O)n(C)c(=O)n4C)C2)cc1 (configuration not stated)	KCNQ2 enhance 5.4 | Kir21 confirm inactive | HEK293 Tl flux inactive | CHO-K1 ctr 6.7 | KCNQ1 sel pot inactive | KCNQ2 pot conf inactive | Kir2-1 sel inactive
CC(=O)Nc1ccc(NC(=O)C(=O)NCC(c2ccco2)N2CCc3ccccc3C2)cc1 (configuration not stated)	none (no result: KCNQ2 enhance)
CCOc1ccc2nc(NC(=O)COc3ccc(N(C)S(=O)(=O)c4ccc(C)cc4)cc3)sc2c1	none (no result: KCNQ2 enhance)
COCC(=O)NC(c1ccccc1)c1ccccc1	KCNQ2 enhance 8 | Kir21 confirm inactive | HEK293 Tl flux inactive | CHO-K1 ctr inactive | KCNQ1 sel pot inactive | KCNQ2 pot conf inactive | Kir2-1 sel inactive

Screens (PubChem BioAssay)
